According to article PMC7862700, “An all-to-all approach to the identification of sequence-specific readers for epigenetic DNA modifications on cytosine”:

Legend:
Experiment in all cases: DAPPL (digital affinity profiling via proximity ligation, sequencing); 10 mM Tris-HCl pH 7.5, 50 mM NaCl, 1 mM DTT, 4% glycerol, room temperature, 30 min; GST-TFs on glutathione beads, 16-mer random dsDNA library, 0.1% formaldehyde crosslink after washing; high values mean tight binding
[1] = biological target: T1, FLI1 (Homo sapiens, UniProt Q01543 1-452); settings: protein: recombinant; tags: N-terminal GST; dsDNA, one strand shown
T1 sequence: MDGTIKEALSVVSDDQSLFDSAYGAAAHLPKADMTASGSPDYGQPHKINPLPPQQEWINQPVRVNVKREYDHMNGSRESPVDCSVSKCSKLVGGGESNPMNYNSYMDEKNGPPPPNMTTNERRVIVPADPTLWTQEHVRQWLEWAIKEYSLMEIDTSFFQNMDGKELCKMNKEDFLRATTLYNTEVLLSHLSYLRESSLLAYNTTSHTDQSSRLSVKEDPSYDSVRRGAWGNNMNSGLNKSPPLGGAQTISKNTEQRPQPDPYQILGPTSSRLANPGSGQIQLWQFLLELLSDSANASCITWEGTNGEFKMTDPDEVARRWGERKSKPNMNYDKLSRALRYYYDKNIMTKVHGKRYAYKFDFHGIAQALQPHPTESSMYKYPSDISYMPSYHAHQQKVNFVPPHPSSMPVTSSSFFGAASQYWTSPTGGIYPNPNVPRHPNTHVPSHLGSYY
How it was run: (§1)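 Human transcription factors carrying a GST fusion were produced in yeast, bound to glutathione beads, tagged with DNA barcodes and pooled together with a tag-only sample. Each pool was held with 200 nmole of a random double-stranded 16-mer DNA library in Tris/NaCl/DTT/glycerol buffer for 30 min at room temperature, then washed, crosslinked in 0.1% formaldehyde, proximity-ligated with BsaI/T4 ligase (1 h, 37 °C), PCR-amplified and sequenced on an Illumina NextSeq500. Binding signal is the read frequency of each hexamer for a given factor divided by its frequency in the tag-only sample.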

[2] = biological target: T2, ELK1 (Homo sapiens, UniProt P19419 1-428); settings: protein: recombinant; tags: N-terminal GST; dsDNA, one strand shown
T2 sequence: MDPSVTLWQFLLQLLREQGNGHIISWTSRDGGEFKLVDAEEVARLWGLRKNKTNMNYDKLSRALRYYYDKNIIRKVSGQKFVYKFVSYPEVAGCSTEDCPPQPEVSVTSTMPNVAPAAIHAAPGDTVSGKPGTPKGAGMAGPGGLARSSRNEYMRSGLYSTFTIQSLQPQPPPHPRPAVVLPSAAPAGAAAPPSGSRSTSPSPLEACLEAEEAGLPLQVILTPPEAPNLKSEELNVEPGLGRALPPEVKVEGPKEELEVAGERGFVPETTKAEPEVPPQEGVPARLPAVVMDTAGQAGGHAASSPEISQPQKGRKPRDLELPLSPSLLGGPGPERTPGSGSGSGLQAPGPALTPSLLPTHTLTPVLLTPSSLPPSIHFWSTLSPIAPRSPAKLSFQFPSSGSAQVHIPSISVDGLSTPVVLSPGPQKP
How it was run: as §1

[3] = biological target: T3, GABPA (Homo sapiens, UniProt Q06546 1-454); settings: protein: recombinant; tags: N-terminal GST; dsDNA, one strand shown
T3 sequence: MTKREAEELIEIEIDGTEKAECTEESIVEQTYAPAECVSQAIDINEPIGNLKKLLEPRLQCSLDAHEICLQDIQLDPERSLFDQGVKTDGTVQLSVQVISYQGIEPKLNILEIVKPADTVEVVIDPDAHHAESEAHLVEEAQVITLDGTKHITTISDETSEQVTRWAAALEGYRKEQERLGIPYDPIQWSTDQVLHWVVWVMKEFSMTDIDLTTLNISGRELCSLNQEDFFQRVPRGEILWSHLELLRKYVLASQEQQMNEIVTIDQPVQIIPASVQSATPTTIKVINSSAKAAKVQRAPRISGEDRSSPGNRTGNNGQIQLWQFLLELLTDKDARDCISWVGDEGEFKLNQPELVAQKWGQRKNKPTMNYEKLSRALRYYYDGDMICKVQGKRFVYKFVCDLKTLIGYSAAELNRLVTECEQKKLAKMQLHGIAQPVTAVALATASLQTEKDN
How it was run: as §1

[4] = biological target: T4, ERG (Homo sapiens, UniProt P11308 1-479); settings: protein: recombinant; tags: N-terminal GST; dsDNA, one strand shown
T4 sequence: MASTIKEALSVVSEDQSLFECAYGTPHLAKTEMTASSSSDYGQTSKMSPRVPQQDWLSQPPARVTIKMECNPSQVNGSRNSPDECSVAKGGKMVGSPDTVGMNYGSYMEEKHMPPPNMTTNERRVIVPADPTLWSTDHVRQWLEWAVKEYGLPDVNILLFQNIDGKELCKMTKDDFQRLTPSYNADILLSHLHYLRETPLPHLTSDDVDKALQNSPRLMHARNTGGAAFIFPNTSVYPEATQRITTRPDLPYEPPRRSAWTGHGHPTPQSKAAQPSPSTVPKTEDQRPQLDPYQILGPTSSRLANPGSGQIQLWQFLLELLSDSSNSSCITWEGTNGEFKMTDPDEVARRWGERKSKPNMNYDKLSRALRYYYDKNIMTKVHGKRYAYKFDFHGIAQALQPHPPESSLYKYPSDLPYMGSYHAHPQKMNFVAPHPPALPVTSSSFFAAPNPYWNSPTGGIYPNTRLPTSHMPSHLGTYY
How it was run: as §1

[5] = biological target: ELF1 (Homo sapiens, UniProt P32519 1-619); settings: protein: recombinant; tags: N-terminal GST; dsDNA, one strand shown
How it was run: as §1

[6] = biological target: T5, EHF (Homo sapiens, UniProt Q9NZC4 1-300); settings: protein: recombinant; tags: N-terminal GST; dsDNA, one strand shown
T5 sequence: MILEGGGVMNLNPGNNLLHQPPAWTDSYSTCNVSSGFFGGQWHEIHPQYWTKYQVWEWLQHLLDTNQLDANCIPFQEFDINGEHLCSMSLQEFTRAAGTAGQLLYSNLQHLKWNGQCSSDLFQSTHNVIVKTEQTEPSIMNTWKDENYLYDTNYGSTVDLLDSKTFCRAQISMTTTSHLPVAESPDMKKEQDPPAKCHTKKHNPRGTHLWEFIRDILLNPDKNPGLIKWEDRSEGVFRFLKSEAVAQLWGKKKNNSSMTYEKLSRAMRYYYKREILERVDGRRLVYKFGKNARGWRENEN
How it was run: as §1

[7] = biological target: SPI1 (Homo sapiens, UniProt P17947 1-270); settings: protein: recombinant; tags: N-terminal GST; dsDNA, one strand shown
How it was run: as §1

[8] = biological target: SPIB (Homo sapiens, UniProt Q01892 1-262); settings: protein: recombinant; tags: N-terminal GST; dsDNA, one strand shown
How it was run: as §1

[9] = biological target: T6, ELK3 (Homo sapiens, UniProt P41970 1-407); settings: protein: recombinant; tags: N-terminal GST; dsDNA, one strand shown
T6 sequence: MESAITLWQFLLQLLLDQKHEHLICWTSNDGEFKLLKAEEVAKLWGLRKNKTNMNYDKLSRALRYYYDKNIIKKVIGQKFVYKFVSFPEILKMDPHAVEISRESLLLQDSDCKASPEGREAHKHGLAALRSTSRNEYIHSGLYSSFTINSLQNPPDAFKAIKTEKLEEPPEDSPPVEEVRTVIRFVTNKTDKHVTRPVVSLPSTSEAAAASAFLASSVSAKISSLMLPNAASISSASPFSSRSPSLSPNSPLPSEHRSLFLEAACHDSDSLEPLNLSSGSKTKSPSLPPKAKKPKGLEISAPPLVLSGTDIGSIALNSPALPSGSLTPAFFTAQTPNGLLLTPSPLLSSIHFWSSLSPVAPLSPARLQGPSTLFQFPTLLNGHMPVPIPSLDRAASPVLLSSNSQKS
How it was run: as §1

[10] = biological target: T7, FEV (Homo sapiens, UniProt Q99581 1-238); settings: protein: recombinant; tags: N-terminal GST; dsDNA, one strand shown
T7 sequence: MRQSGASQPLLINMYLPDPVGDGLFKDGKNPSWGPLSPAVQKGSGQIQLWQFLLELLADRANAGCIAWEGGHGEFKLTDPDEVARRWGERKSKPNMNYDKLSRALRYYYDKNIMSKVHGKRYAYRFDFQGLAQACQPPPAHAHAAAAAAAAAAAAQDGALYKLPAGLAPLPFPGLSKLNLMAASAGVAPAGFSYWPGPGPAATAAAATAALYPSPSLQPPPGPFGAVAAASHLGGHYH
How it was run: as §1

[11] = biological target: ETV5 (Homo sapiens, UniProt P41161 1-510); settings: protein: recombinant; tags: N-terminal GST; dsDNA, one strand shown
How it was run: as §1

[12] = biological target: HSF1 (Homo sapiens, UniProt Q00613 1-529); settings: protein: recombinant; tags: N-terminal GST; chain copies: 3; dsDNA, one strand shown
How it was run: as §1

[13] = biological target: T8, SPIC (Homo sapiens, UniProt Q8N5J4 1-248); settings: protein: recombinant; tags: N-terminal GST; dsDNA, one strand shown
T8 sequence: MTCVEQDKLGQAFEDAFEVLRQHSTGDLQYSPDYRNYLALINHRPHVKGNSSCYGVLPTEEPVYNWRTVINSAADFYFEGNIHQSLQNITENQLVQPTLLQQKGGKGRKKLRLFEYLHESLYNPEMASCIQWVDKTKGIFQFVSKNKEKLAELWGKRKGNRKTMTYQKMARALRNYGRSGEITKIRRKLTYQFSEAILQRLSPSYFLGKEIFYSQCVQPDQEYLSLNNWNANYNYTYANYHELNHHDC
How it was run: as §1

[14] = biological target: ELF4 (Homo sapiens, UniProt Q99607 1-663); settings: protein: recombinant; tags: N-terminal GST; dsDNA, one strand shown
How it was run: as §1

[15] = biological target: T9, ELK4 (Homo sapiens, UniProt P28324-2 1-405); settings: protein: recombinant; tags: N-terminal GST; dsDNA, one strand shown
T9 sequence: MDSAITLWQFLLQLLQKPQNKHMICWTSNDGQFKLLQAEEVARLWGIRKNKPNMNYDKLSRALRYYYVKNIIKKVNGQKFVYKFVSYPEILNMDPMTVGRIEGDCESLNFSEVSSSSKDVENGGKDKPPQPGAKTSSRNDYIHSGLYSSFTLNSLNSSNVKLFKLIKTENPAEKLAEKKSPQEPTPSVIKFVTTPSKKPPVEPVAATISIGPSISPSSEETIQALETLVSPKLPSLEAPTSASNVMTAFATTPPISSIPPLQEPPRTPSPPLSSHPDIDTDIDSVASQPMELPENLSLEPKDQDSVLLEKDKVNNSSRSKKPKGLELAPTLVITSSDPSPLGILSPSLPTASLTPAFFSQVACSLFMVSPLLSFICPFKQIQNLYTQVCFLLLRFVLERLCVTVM
How it was run: as §1

[16] = biological target: T10, ETV2 (Homo sapiens, UniProt O00321 1-342); settings: protein: recombinant; tags: N-terminal GST; dsDNA, one strand shown
T10 sequence: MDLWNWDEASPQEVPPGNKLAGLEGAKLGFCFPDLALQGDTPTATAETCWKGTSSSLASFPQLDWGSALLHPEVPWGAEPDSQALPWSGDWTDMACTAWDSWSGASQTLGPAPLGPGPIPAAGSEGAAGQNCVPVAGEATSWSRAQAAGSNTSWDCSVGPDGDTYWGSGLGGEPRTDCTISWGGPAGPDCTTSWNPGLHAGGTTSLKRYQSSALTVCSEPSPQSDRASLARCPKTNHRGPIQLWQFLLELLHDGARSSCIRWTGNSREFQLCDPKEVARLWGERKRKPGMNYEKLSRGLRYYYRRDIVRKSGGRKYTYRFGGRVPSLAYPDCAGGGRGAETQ
How it was run: as §1

[17] = biological target: CRX (Homo sapiens, UniProt O43186 1-299); settings: protein: recombinant; tags: N-terminal GST; dsDNA, one strand shown
How it was run: as §1

[18] = biological target: ETV1 (Homo sapiens, UniProt P50549 1-477); settings: protein: recombinant; tags: N-terminal GST; dsDNA, one strand shown
How it was run: as §1

CRX, sequence (O43186 whole entry): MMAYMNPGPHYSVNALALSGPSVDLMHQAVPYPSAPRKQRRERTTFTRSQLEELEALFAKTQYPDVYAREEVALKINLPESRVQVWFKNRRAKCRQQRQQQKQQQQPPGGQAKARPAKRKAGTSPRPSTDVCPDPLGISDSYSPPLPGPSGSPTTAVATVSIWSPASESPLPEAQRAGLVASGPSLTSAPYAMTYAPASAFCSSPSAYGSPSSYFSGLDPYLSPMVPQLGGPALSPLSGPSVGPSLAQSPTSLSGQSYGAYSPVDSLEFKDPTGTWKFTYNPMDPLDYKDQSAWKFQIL
ETV5, sequence (P41161 whole entry): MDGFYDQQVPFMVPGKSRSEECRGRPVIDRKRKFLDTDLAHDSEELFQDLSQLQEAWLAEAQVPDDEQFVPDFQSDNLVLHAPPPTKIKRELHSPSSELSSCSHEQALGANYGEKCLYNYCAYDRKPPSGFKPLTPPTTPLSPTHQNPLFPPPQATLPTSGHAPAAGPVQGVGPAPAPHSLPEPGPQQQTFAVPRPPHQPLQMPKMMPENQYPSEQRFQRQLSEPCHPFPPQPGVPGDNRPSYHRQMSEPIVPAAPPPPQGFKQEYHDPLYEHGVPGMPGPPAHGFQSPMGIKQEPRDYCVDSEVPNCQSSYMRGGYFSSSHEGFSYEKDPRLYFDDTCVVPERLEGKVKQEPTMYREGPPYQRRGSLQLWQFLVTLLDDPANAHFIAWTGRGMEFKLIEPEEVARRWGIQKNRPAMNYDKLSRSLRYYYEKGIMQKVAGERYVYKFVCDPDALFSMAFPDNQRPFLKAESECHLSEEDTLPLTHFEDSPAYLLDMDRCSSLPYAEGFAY
ELF4, sequence (Q99607 whole entry): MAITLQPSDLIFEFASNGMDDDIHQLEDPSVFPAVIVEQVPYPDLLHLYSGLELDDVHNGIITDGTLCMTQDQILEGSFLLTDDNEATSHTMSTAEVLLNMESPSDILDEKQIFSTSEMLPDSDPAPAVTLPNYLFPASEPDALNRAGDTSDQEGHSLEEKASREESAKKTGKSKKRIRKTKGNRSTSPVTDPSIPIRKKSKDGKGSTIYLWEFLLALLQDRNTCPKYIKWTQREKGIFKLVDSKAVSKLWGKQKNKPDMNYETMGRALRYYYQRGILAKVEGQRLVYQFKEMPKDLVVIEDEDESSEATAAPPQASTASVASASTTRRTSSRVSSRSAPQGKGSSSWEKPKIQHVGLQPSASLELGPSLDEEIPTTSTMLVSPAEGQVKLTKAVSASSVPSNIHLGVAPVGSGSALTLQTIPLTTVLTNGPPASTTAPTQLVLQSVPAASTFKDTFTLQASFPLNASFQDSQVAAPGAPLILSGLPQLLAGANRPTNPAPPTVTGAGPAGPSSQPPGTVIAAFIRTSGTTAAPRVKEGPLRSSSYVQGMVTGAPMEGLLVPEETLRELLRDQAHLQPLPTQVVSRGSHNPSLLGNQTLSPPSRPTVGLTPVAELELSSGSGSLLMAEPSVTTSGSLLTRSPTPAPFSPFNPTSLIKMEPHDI
HSF1, sequence (Q00613 whole entry): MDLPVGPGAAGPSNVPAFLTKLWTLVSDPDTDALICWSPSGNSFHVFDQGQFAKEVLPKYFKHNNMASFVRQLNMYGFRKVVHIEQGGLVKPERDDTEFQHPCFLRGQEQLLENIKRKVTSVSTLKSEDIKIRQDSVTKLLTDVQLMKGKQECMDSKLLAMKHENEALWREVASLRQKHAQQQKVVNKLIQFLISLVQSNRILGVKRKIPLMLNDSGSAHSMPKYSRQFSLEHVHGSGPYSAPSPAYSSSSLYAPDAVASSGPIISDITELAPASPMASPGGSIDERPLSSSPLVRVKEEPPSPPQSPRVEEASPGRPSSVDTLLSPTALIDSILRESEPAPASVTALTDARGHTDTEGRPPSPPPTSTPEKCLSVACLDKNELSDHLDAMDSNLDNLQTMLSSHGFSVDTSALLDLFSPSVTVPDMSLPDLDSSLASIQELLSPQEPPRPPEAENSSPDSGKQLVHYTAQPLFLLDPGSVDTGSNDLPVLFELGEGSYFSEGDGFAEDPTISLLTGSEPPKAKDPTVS
ELF1, sequence (P32519 whole entry): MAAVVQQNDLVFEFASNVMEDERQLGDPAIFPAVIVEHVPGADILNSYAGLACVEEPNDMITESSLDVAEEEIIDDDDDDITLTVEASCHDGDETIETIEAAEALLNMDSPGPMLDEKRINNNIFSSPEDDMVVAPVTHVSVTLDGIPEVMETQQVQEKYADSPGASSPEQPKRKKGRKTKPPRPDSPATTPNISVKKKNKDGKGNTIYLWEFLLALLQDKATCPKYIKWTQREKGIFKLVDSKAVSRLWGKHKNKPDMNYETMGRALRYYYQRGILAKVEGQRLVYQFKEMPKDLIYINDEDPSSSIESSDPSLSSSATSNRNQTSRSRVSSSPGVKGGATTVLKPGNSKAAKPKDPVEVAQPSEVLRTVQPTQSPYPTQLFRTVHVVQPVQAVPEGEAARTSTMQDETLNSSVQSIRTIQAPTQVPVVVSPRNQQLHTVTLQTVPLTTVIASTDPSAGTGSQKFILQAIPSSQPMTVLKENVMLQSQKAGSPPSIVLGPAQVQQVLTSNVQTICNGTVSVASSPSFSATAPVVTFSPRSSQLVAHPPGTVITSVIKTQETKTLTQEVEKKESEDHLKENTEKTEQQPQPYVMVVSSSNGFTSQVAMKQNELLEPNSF
SPIB, sequence (Q01892 whole entry): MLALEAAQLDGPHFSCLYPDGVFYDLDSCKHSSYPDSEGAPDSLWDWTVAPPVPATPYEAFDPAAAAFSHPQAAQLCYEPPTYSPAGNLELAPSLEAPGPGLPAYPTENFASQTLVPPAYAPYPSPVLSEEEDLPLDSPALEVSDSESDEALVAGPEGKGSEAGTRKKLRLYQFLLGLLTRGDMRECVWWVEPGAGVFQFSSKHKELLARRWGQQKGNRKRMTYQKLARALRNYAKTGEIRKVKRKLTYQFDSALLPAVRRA
ETV1, sequence (P50549 whole entry): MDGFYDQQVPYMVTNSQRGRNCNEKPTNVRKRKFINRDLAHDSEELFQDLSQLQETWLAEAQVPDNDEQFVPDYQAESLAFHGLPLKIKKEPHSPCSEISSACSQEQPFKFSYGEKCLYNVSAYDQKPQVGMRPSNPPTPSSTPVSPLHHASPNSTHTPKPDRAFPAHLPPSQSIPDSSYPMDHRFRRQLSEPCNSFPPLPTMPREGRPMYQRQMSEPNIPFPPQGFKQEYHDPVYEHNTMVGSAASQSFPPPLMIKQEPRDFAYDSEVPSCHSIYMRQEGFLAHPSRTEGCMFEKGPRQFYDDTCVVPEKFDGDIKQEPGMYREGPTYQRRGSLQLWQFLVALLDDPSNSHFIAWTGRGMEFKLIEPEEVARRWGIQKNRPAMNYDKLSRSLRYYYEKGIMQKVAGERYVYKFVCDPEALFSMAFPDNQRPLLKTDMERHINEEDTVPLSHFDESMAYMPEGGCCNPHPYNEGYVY

Sequence: ATCATA
- binding signal [1]: 1.07 fold enrichment (6-mer frequency, TF over GST control)
- binding signal [2]: 1.06 fold enrichment (6-mer frequency, TF over GST control)
- binding signal [3]: 1.16 fold enrichment (6-mer frequency, TF over GST control)
- binding signal [4]: 1.05 fold enrichment (6-mer frequency, TF over GST control)
- binding signal [5]: 1.12 fold enrichment (6-mer frequency, TF over GST control)
- binding signal [6]: 1.03 fold enrichment (6-mer frequency, TF over GST control)
- binding signal [7]: 1.05 fold enrichment (6-mer frequency, TF over GST control)
- binding signal [8]: 1.18 fold enrichment (6-mer frequency, TF over GST control)
- binding signal [9]: 1.09 fold enrichment (6-mer frequency, TF over GST control)
- binding signal [10]: 1.07 fold enrichment (6-mer frequency, TF over GST control)
- binding signal [11]: 1.09 fold enrichment (6-mer frequency, TF over GST control)
- binding signal [12]: 1.16 fold enrichment (6-mer frequency, TF over GST control)
- binding signal [13]: 1.04 fold enrichment (6-mer frequency, TF over GST control)
- binding signal [14]: 1.08 fold enrichment (6-mer frequency, TF over GST control)
- binding signal [15]: 1.08 fold enrichment (6-mer frequency, TF over GST control)
- binding signal [16]: 1.16 fold enrichment (6-mer frequency, TF over GST control)
- binding signal [17]: 1.39 fold enrichment (6-mer frequency, TF over GST control)
- binding signal [18]: 1.08 fold enrichment (6-mer frequency, TF over GST control)
